Calls of active or inactive are those of the source.
Key:
[1] = system: PRMT1 (protein arginine N-methyltransferase 1); assay: small molecules binding arginine methyltransferase PRMT1 – biochemical, small-molecule microarray, 635 nm fluorescence, primary screen (AID 1088); details: higher = more signal;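 also: binding of Prmt1 protein to compounds spotted on small-molecule microarray slides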
[2] = growth effects on S. cerevisiae YJM789 – YJM789 clinical isolate, OD600, 24 h, basal, primary screen (AID 1089); details: higher = more signal, called active from +8 up or from −8 down;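 also: growth of clinical yeast isolate S. cerevisiae YJM 789 seeded 1000 cells per well; test concentration not given here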
[3] = S. pombe growth modifiers, basal conditions – strain 972, OD600, 24 h, no modulator, primary screen (AID 1090);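 also: basal condition with compound alone and no growth modifier present; test concentration not given here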; details: S. pombe 972 growth, higher = more signal, called active from +8 up or from −8 down
[4] = budding yeast growth modifiers under rapamycin – strain BY4716, OD600, 96 h, primary screen (AID 1091); also: test concentration not given here; details: S. cerevisiae BY4716 + rapamycin, higher = more signal, called active from +8 up or from −8 down
[5] = molecular target: Torsin-1A-interacting protein 2 (Homo sapiens) (UniProt Q8NFQ8); assay: small molecules binding lysate-expressed LULL1 – cell lysate, human LULL1 lysate, 635/667 nm fluorescence, primary screen (AID 1092); details: small-molecule microarray, hLULL1 lysate binding, 635 nm fluorescence; higher = more signal;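 also: probe is lysate of COS7 cells overexpressing human LULL1; score merges per-feature 667 nm fluorescence with signal-to-noise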
[6] = optical density change of DRC41 E. coli – strain DRC41, OD650, 24 h, E. coli filamentation project, primary screen (AID 1093);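 also: MC1000 strain lacking acrAB efflux and sulA so SOS filamentation is blocked; test concentration not given here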; details: E. coli DRC41 growth, higher = more signal, called active from +8 up or from −8 down
[7] = probe aLefty2 binding to arrayed compounds – biochemical, biotinylated probe, 635/667 nm fluorescence, primary screen (AID 1094); details: small-molecule microarray, higher = more signal;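 also: score merges spot fluorescence near 667 nm with spot signal-to-noise ratio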
[8] = system: Noggin (protein binding on small-molecule microarray); assay: small molecules binding Noggin protein – biochemical, 635/667 nm fluorescence, primary screen (AID 1095); details: 635 nm fluorescence, higher = more signal;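 also: score merges 667 nm feature fluorescence with signal to noise over triplicate slides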
[9] = molecular target: Neurogenic locus notch homolog protein 3 (Homo sapiens) (UniProt Q9UM47); assay: small molecules binding NOTCH3 protein – biochemical, 635/667 nm fluorescence, primary screen (AID 1096); details: small-molecule microarray, 635 nm fluorescence, higher = more signal
[10] = probe aEGFR binding to arrayed compounds – biochemical, biotinylated probe, 635/667 nm fluorescence, primary screen (AID 1097); details: small-molecule microarray, higher = more signal;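 also: probe is a biotinylated anti-EGFR antibody binding compounds printed on slides; score combines fluorescence near 667 nm and signal to noise of each spot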
[11] = system: Plasmodium falciparum Sir2 (PF13_0152, Sir2A); assay: Plasmodium falciparum Sir2A binding compounds – biochemical, small-molecule microarray, 635 nm fluorescence, primary screen (AID 1098); details: fluorescence 635 nm, higher = more signal;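 also: score merges spot fluorescence intensity with its signal-to-noise ratio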
[12] = probe aDKK1 binding to arrayed compounds – biochemical, biotinylated probe, 635/667 nm fluorescence, primary screen (AID 1099); details: small-molecule microarray, higher = more signal;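 also: score merges 667nm spot fluorescence with signal to noise across triplicate slides; reference of the scale not given here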
[13] = probe aCHRDL2 binding to arrayed compounds – biochemical, biotinylated probe, 635/667 nm fluorescence, primary screen (AID 1100); details: small-molecule microarray, higher = more signal
[14] = change in splice reporter luminescence, either direction, cell-based, HEK293, spliceosome inhibition project, primary screen (AID 1101); details: HEK293 splicing luciferase reporter, 24 h, higher = more signal, called active from +8 up or from −8 down;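 also: HEK293 cells carrying a splicing-competent luciferase reporter gene; test concentration not given here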
[15] = molecular target: Fibroblast growth factor 10 (Homo sapiens) (UniProt O15520); assay: compounds binding fibroblast growth factor 10 – biochemical, small-molecule microarray, 635 nm fluorescence, primary screen (AID 1102); details: FGF10 binding, fluorescence 635 nm, higher = more signal
[16] = system: glycogen synthase kinase-3 (GSK3A per assay name; protocol says GSK3B); assay: compounds binding glycogen synthase kinase-3 – biochemical, small-molecule microarray, 635 nm fluorescence, GSK3A, primary screen (AID 1103); details: fluorescence 635 nm, higher = more signal; also: the record names both GSK3A and GSK3B
[17] = molecular target: Epidermal growth factor receptor (Homo sapiens) (UniProt P00533); assay: compounds binding epidermal growth factor receptor – biochemical, small-molecule microarray, 635 nm fluorescence, primary screen (AID 1104); details: EGFR binding, higher = more signal;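 also: score merges 667 nm emission intensity with spot signal to noise over triplicate slides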
[18] = molecular target: Follistatin-related protein 3 (Homo sapiens) (UniProt O95633); assay: compounds binding follistatin-related protein 3 – biochemical, small-molecule microarray, 635 nm fluorescence, primary screen (AID 1105); details: FSTL3 binding, higher = more signal;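 also: score merges emission near 667 nm and signal to noise per printed spot across three slides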
[19] = molecular target: Dickkopf-related protein 1 (Homo sapiens) (UniProt O94907); assay: small molecules binding DKK1 protein – biochemical, small-molecule microarray, 635 nm fluorescence scan, primary screen (AID 1106); details: higher = more signal;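 also: score merges emission near 667 nm with signal to noise over three replicate slides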
[20] = system: Inhibin beta A chain (activin A); assay: small molecules binding activin A – biochemical, small-molecule microarray, 635 nm fluorescence scan, primary screen (AID 1107); details: INHBA, higher = more signal;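 also: mouse activin A protein probed at 4.33 µg/mL on printed slides; score merges bound-protein fluorescence near 667 nm with spot signal-to-noise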

Sequence of Fibroblast growth factor 10 (Homo sapiens) (O15520 whole entry, looked up): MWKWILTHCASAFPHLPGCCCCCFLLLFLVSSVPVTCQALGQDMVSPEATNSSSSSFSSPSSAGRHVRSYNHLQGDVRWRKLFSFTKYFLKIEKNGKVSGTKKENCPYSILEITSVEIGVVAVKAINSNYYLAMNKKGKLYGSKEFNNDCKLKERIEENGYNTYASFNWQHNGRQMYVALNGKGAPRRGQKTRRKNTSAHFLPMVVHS
Sequence of Neurogenic locus notch homolog protein 3 (Homo sapiens) (Q9UM47 whole entry, looked up): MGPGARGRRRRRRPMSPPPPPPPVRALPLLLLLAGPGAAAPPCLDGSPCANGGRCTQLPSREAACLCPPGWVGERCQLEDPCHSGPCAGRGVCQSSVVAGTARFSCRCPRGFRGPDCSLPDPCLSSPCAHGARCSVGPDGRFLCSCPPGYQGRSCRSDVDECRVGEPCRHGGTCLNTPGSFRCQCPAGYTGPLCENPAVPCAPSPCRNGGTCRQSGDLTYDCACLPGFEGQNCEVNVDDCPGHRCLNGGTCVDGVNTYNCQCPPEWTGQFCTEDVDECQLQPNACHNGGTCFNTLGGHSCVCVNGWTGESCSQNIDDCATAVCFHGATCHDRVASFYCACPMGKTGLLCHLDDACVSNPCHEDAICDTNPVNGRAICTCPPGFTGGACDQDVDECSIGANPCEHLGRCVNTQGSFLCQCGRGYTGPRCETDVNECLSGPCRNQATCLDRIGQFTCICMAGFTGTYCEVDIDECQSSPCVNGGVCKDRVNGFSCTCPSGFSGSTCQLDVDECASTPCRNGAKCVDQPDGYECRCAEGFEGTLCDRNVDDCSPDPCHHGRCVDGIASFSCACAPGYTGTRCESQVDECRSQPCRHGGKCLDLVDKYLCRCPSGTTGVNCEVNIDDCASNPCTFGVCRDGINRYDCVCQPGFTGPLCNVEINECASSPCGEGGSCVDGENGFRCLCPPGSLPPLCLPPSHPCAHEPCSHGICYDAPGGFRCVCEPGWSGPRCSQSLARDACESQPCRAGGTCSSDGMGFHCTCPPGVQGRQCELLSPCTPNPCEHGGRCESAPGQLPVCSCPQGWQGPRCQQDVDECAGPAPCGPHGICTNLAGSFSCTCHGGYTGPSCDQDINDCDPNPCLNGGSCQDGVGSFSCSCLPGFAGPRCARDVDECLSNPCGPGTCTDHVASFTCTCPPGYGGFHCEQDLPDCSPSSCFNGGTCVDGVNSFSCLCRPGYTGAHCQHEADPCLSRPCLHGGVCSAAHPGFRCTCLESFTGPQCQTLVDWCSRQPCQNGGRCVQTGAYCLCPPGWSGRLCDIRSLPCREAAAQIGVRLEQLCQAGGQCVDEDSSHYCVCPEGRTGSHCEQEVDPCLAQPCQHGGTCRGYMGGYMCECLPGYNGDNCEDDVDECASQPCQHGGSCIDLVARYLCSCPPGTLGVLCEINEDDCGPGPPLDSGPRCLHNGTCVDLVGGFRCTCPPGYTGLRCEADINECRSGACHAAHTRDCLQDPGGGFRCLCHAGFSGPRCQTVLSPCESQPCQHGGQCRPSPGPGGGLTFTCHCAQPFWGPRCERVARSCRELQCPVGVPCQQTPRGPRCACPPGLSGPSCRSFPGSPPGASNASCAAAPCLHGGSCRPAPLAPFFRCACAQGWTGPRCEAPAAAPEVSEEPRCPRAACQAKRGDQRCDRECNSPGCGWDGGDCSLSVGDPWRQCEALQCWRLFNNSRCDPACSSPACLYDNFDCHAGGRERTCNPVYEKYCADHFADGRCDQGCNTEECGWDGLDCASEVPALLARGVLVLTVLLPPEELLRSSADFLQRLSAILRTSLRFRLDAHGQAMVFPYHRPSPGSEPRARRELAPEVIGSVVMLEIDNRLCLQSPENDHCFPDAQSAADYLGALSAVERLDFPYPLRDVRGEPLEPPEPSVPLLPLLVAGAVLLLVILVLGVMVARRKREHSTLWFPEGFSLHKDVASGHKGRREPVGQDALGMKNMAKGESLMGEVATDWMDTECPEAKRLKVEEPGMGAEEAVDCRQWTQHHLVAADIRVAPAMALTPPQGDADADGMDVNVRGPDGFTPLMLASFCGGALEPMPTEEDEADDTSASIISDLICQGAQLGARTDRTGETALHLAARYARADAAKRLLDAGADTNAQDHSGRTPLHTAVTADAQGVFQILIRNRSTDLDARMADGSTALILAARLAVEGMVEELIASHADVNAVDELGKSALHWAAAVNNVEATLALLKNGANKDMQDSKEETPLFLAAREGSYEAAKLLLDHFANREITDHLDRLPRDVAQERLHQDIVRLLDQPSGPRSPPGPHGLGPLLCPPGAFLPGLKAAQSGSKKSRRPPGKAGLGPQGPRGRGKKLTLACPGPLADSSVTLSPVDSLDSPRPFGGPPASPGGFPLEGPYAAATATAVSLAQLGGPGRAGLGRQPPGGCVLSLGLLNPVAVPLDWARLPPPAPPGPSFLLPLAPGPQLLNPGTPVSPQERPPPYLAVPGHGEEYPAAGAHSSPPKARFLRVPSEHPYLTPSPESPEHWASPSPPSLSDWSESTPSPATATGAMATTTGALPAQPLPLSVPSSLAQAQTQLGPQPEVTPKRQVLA
Sequence of Epidermal growth factor receptor (Homo sapiens) (P00533 whole entry, looked up): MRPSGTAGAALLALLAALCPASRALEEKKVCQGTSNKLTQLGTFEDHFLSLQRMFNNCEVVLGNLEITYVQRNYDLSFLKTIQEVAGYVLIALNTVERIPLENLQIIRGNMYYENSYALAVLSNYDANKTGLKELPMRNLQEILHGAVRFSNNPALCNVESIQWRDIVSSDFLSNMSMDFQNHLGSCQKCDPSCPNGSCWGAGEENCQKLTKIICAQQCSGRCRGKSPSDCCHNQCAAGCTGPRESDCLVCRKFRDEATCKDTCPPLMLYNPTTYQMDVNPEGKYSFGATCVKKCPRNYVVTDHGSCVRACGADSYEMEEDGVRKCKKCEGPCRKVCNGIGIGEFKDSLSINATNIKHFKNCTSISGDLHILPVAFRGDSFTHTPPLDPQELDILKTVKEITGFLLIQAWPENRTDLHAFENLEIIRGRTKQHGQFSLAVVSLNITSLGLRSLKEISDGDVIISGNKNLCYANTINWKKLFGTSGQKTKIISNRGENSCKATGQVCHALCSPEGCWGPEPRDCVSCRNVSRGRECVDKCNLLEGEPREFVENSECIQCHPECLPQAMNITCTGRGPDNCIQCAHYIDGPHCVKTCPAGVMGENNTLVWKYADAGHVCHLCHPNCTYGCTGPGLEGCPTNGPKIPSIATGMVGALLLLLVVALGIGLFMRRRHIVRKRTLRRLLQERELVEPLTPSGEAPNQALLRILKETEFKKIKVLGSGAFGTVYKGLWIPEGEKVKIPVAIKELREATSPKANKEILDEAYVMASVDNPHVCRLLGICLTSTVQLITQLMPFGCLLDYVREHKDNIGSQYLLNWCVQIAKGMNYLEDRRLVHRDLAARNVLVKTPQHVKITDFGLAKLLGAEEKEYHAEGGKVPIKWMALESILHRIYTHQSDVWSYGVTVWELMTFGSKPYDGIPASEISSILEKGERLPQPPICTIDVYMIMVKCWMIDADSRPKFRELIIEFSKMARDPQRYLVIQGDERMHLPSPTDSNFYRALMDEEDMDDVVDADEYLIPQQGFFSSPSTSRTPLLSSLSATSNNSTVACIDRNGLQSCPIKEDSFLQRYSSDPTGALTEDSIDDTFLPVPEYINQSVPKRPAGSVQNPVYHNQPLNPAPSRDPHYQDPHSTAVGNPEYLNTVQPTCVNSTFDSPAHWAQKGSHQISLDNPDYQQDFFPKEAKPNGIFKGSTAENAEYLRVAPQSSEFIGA
Sequence of Follistatin-related protein 3 (Homo sapiens) (O95633 whole entry, looked up): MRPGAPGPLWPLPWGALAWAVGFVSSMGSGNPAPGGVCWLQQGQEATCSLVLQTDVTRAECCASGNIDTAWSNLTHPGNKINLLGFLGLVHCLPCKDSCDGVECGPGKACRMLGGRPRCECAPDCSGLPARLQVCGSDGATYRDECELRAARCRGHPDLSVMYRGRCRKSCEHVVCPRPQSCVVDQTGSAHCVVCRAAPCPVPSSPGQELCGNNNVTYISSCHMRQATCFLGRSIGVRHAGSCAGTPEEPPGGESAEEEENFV
Sequence of Dickkopf-related protein 1 (Homo sapiens) (O94907 whole entry, looked up): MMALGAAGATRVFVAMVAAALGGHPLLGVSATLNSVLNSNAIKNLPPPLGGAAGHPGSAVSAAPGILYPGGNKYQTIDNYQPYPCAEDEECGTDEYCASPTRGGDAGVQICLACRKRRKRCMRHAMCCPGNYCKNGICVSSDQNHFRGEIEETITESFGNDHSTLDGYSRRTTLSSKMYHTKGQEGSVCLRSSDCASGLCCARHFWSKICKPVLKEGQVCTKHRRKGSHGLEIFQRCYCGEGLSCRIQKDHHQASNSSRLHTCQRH
Sequence of Torsin-1A-interacting protein 2 (Homo sapiens) (Q8NFQ8 whole entry, looked up): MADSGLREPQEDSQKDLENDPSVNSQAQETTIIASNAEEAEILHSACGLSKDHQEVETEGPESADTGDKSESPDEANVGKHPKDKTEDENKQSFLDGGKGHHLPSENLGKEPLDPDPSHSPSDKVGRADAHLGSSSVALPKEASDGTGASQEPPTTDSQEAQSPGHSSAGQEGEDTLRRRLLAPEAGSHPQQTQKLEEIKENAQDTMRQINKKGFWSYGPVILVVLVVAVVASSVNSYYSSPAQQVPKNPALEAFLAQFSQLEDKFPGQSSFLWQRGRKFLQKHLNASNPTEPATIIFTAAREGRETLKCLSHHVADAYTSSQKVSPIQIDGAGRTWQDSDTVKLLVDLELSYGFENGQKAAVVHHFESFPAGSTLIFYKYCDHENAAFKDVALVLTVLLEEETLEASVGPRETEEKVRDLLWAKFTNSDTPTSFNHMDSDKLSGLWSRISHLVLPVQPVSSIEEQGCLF

Row | Structure (SMILES) | composite z-score [1] | z-score [2] | z-score [3] | z-score [4] | composite z-score [5] | z-score [6] | composite z-score [7] | composite z-score [8] | composite z-score [9] | composite z-score [10] | composite z-score [11] | composite z-score [12] | composite z-score [13] | z-score [14] | composite z-score [15] | composite z-score [16] | composite z-score [17] | composite z-score [18] | composite z-score [19] | composite z-score [20]
1 | CO[C@@H]1C=CCC(=O)N2CCC[C@H]2C(=O)OC[C@@H](C)C(=O)OC[C@H]1C | 0.865 | -0.0313 (inactive) | -1.32 (inactive) | -0.918 (inactive) | -0.334 | 0.872 (inactive) | -0.143 | 1.56 | -0.0741 | -0.0444 | 1.1 | -0.21 | -0.822 | -0.497 (inactive) | 0.441 | 0.484 | 0.521 | 1.44 | 1.43 | 0.163
2 | O=C1C[C@@H](O)[C@@H](O)[C@@H]2[C@@H]3C(=O)N(Cc4ccccc4)C(=O)[C@@H]3CC[C@@H]12 | 0.187 | -0.365 (inactive) | -0.136 (inactive) | -0.115 (inactive) | 0.824 | -0.174 (inactive) | -0.14 | 0.45 | 0.618 | -0.0432 | 0.463 | -0.222 | -0.47 | 0.859 (inactive) | 0.807 | 0.863 | 0.506 | 0.888 | 0.59 | 0.11
3 | CCCNC(=O)OC[C@H]1O[C@H](CCON=Cc2ccc(C(=O)N3[C@H](c4ccc(C)cc4)[C@@H](C)CC[C@H]3C(=O)OC)cc2)C=C[C@@H]1Oc1ccc(OC)cc1 | 1.15 | 0.0299 (inactive) | 1.68 (inactive) | 1.25 (inactive) | 1.02 | 0.215 (inactive) | -0.263 | 1.03 | 0.607 | -0.307 | 0.463 | -0.186 | -0.0627 | -0.357 (inactive) | 0.523 | 0.581 | 0.417 | 0.355 | 0.0399 | 0.446
4 | COC(=O)CC=C[C@@H](C)[C@@H](C=NO[C@H](C)c1cn([C@@H]2COC[C@H]2O)nn1)NS(=O)(=O)c1ccc(C)cc1 | 0.274 | 0.412 (inactive) | 0.144 (inactive) | -0.173 (inactive) | -0.0305 | 0.554 (inactive) | 0.0428 | 0.492 | 0.223 | 0.0049 | 0.163 | -0.268 | -0.57 | -0.0248 (inactive) | 0.43 | 0.427 | 0.59 | 0.746 | 1.07 | 0.216
5 | CO[C@H]1COC(=O)CC=C[C@@H](C)[C@H](OC)COC(=O)CCC[C@@H]1C | 0.76 | -1.47 (inactive) | -0.441 (inactive) | -1.37 (inactive) | -0.552 | -0.351 (inactive) | -0.17 | 0.978 | 0.288 | -0.163 | 0.786 | -0.175 | -0.791 | -1.16 (inactive) | 0.254 | 0.274 | 0.487 | 0.633 | 1.19 | 1.25

Reference: PubChem BioAssay
